# The list is not random: actives were taken first. Their share in the collection is about 2.3%.
# AmpC inh no detg – AmpC beta-lactamase inhibition without detergent; P00811; AmpC nitrocefin hydrolysis, absorbance 480 nm, 0.0001% Triton; Potency, µM (top dose mostly 57.1 µM), inactives show top-dose activity change, negative = inhibition, actives largely listed as inhibitors; actives 0.52% (n = 330,000);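 note: plate controls were no compound for no effect and no enzyme for full effect; nearly all actives have a fitted effect of over 20% in size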
# Target sequence (P00811 whole entry, looked up): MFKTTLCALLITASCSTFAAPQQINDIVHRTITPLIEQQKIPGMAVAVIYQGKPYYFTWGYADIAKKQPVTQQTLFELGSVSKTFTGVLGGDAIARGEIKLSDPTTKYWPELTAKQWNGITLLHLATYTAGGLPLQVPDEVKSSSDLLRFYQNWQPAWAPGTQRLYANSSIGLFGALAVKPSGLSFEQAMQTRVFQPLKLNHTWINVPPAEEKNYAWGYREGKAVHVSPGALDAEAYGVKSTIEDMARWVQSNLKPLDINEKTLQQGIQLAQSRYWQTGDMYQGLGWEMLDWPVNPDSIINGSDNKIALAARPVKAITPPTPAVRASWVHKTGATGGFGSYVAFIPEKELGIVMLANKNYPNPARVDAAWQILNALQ
#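 AmpC (5.3 nM in the dispensed reagent) in 20 mM phosphate pH 7.0 with 0.01% (detergent screen) or 0.0001% Triton X-100 was preincubated with compounds for 15 min at room temperature. Nitrocefin was then added from an 800 uM solution, and hydrolysis was followed at 480 nm.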
# MARV entry inh – inhibitors of Marburg virus binding or cell entry. Marburg virus pseudotyped entry inhibition, cell reporter. actives 1.8% (n = 300,000). Potency, µM (doses to about 37.8 µM), without a hit: top-dose activity change, negative = inhibition, actives largely listed as inhibitors. AID 540276; calls by dose curve; tested in HEK293 cells
# LASV entry inh – Lassa virus entry inhibition; Lassa virus pseudotype entry inhibition, cell reporter; Potency, µM (series often up to 37.9 µM), for the others: top-dose activity change, negative = inhibition, hits mostly inhibitors; actives 1.2% (n = 300,000); calls by dose curve; tested in HEK293 cells; note: nearly all actives have a fitted effect of over 50% in size
# AMA1-RON2 inh – disrupts binding of P. falciparum AMA1 to RON2; AlphaScreen AMA1-biotinylated RON2 peptide binding; Potency, µM (titrated, usually from 58.2 µM), for the others: at the top dose activity change, negative = inhibition, most hits filed as inhibitors; actives 0.2% (n = 360,000);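 note: 0% = vehicle wells and -100% = peptide control; nearly all actives have a fitted effect of over 45% in size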
#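 AMA1 (3D7) with his tag at 25 nM final met compounds first, then biotinylated RON2 peptide at 25 nM; detection used donor plus acceptor beads, 10 µg/mL apiece, read by AlphaScreen after 30 min at room temperature.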
# AmpC detergent – inhibitors of E. coli AmpC beta-lactamase with detergent | actives 0.041% (n = 370,000) | AmpC hydrolysis of nitrocefin, absorbance 480 nm, 0.01% Triton | P00811 | Potency, µM (top dose mostly 114 µM), without a hit: at the highest dose activity change, negative = inhibition, usual class: inhibitors;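 note: 0% = no-compound wells and -100% = no-enzyme wells; nearly all actives have a fitted effect of over 25% in size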
#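 20 mM phosphate pH 7.0 + 0.01% (detergent screen) or 0.0001% Triton X-100; 5.3 nM AmpC reagent; cpd preinc 15 min RT; nitrocefin (800 uM stock) to start; A480 q20 s × 4 min; Activity was normalised to no-enzyme and no-compound control wells.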
# An asterisk follows results filed as active; ? = inconclusive; nt = not tested or not shown; ! = not active in a repeat; [ ] = remark or other dose. Unless noted, calls come from the whole dose curve; as a rule, active = well fitted curve in the direction sought with a large enough effect; inconclusive = small, poorly fitted or top-dose-only effect, or another doubt; inactive = no such curve, though single readings can be large; an effect the other way counts as inactive or inconclusive. Unless noted, % is set by controls: 0 for no effect and ±100 for the full control effect; potency is the fitted concentration of half-maximal effect.
SMILES,AmpC inh no detg,MARV entry inh,LASV entry inh,AMA1-RON2 inh,AmpC detergent
O=C(NCC1=C(Cl)CCCC1)C1CNCCC1C(F)(F)F (configuration not stated),nt,-19%,nt,nt,nt
CC(=O)Nc1ccc(S(=O)(=O)N(C2=NCC(C)S2)c2ccccc2)cc1 (configuration not stated),-22%,16µM*,?,-2%,-1%
CC(=O)c1cccc(NC(=O)/C=C/c2ccc([N+](=O)[O-])s2)c1,-17%,?,7.1µM*,2%,1%
CCOC(=O)c1ccc2nc(NC(=O)c3cccs3)sc2c1,-46%,4.5µM*,?,-6%,2%
CCOC(=O)CN1CC23C=CC(O2)C(C(=O)Nc2ccc(C(C)=O)cc2)C3C1=O (configuration not stated),1.1µM*,-10%,nt,0%,?
O=C1[C@H]2[C@H]3[C@H](O)[C@H](O)C/C(=N\OCc4ccccc4)[C@H]3CC[C@H]2C(=O)N1Cc1ccc2c(c1)OCO2,nt,-38%[14.2 µM],nt,nt,nt
c1ccc(CN2CCN(c3nc(NCc4ccco4)c4ccccc4n3)CC2)cc1,18%,?,13µM*,-17%,2%
Cc1c(C)n(CCCN(C)C)c2ncnc(NC3CCCCC3)c12,29%,10µM*,?,-9%,-5%
Cc1ccc(CNC(=S)Nc2ccc(C)c([N+](=O)[O-])c2)cc1,-22%,28%,20%,-3%,10%
Cc1cc(C)c2sc(N(CCCN(C)C)C(=O)c3ccc(S(=O)(=O)N4CCc5ccccc5C4)cc3)nc2c1,170%,nt,nt,nt,-1%
COCCN(Cc1ccccc1)C(=S)Nc1ccc(OC(F)F)cc1,1%,?,16µM*,-3%,-2%
CC1=NNC(=O)/C1=C\c1cn(-c2ccccc2)nc1-c1ccccc1,30%,4µM*,?,-4%,-7%
NC(N)=N/N=C/c1c(Cl)cccc1Cl,-29%,11µM*,?,0%,0%
COC(=O)C1=C(C)N=C2S[C@@H](C)C(=O)N2[C@H]1c1cccs1,nt,6%,nt,nt,nt
COc1ccc(-n2c(SCC(=O)N3CCCCC3)nc3ccccc3c2=O)cc1,-12%,?,12%[46.1 µM],-2%,0%
CC1(c2ccccc2)CC(C)(C)N(C(=O)c2cccc(Cl)c2)c2ccccc21 (configuration not stated),nt,nt,-19%[46.1 µM],nt,16%
CC(C)NC(=O)NC1N=NC(Nc2ccc(Cl)cc2)=N1 (configuration not stated),nt,1%[46.1 µM],nt,nt,nt
COC(=O)C1=C(C(=O)OC)[C@@H]2Nc3ccccc3[C@@]23C[C@@H](C(=O)OC)N(C(=O)NC2CCCC2)C3=N1,nt,-4%[14.2 µM],nt,nt,nt
Cc1ccc(C(C#N)c2ccc3c(C(F)(F)F)cc(C(F)(F)F)nc3n2)cc1 (configuration not stated),-16%,-12%,?,?,-10%
C=CCn1c(N)cc(=O)nc1SC(C)C(=O)Nc1ccc(C(=O)OCC)cc1 (configuration not stated),28%,14%,21%,6%,-9%
Cc1cc(N2CCN(C)CC2)nc2ccc(NC(=O)c3ccc4c(c3)OCO4)cc12,123%,4.1µM*,16µM*,9%,6%
COc1ccc(NC2=NCC(C)S2)cc1 (configuration not stated),-11%,-23%[46.1 µM],4%,4%,-10%
O=C1c2ccccc2C(=O)c2c(NCCCN(CCO)CCO)cccc21,60%,?,6%,?,2%
CN(C)c1ccc(N=Nc2ccc(S(N)(=O)=O)cc2)cc1,-30%,-2%[46.1 µM],nt,-17%,?
CCOc1ccc(-c2nnc(SCC(=O)Nc3ccc4c(c3)c3ccccc3n4CC)n2N)cc1,-26%,12µM*,?,?,-3%
SMILES,AmpC inh no detg,MARV entry inh,LASV entry inh,AMA1-RON2 inh,AmpC detergent
CCOc1cc(C(=O)Nc2ccc3c4c(cccc24)C(=O)N3CC)cc(OCC)c1OCC,147%,18µM*,-3%,-3%,-6%
CC(C)CN(C(=O)COC(=O)Cc1ccc(Cl)cc1)c1c(N)n(Cc2ccccc2)c(=O)[nH]c1=O,-10%,-5%,?,-11%,-9%
CC(=O)Nc1c(C(=O)Nc2ccccc2F)oc2ccccc12,nt,3%[46.1 µM],20%[46.1 µM],nt,4%
CCCCNC(=O)c1cccc2c(=O)c(C)c(-c3ccccc3)oc12,-7%,-23%,?,4%[2.32 µM],1%
CCOC(=O)C1C2C=CC3(CN(c4ccc(Cl)c(F)c4)C(=O)C13)O2 (configuration not stated),-10%,nt,nt,16%,-10%
CCOC(=O)OC[C@H]1O[C@H](C#Cc2ccc(C)cc2C)C=C[C@H]1OC(=O)OCC,nt,4%[14.2 µM],nt,nt,nt
Cc1cc(C)nc(Nc2ccc(N3CCCC3)cc2)n1,-33%,9%,7%,32µM*,?
COc1ccc(OCC(=O)NNc2nc3ccccc3s2)cc1,10µM*,-3%[46.1 µM],24%,35%,-6%
Cc1nn(-c2ccccc2)c(C)c1/C=N/Nc1nc2ccccc2[nH]1,-2%,13µM*,?,?,?
Cc1cc2nc(-c3ccc(SCC(=O)Nc4ccc(S(=O)(=O)NC5CC5)cc4)nc3)[nH]c2cc1C,-27%,4.5µM*,?,-17%,-11%
Cc1cccc(NC(=O)CSc2nccn2Cc2ccc(F)cc2)c1C,nt,nt,-31%[46.1 µM],nt,9%
COc1cccc(C(=O)CC2(O)C(=O)Nc3ccc(Cl)cc32)c1 (configuration not stated),nt,?,-8%[46.1 µM],nt,5%
COc1ccc(C(=O)N=c2sc3c(C)ccc(OC)c3n2C)cc1,1.1µM*,nt,nt,-7%,?
CC(=O)c1ccc(C(=O)N(Cc2cccnc2)c2nc3c(C)c(C)ccc3s2)cc1,nt,nt,13µM*,nt,-2%
COc1ccc(CNC(=O)c2cc3c(=O)oc4ccc(C)cc4c3s2)c(OC)c1,nt,3%[46.1 µM],19%[46.1 µM],nt,13%
CCOC(=O)N1CCN(CCC(=O)Nc2cccc(F)c2)CC1,nt,5%[46.1 µM],4%[46.1 µM],nt,12%
CC(=O)c1c(C)[nH]c(C(=O)Nc2cc(C)cc(C)c2)c1C,-37%,-2%,7%,-9%,-12%
COc1ccc(N=Nc2ccc(CO)cc2)cc1,nt,?,1µM*,?,nt
O=[N+]([O-])c1ccc(O)c(/C=N/Nc2nc3ccccc3[nH]2)c1,-25%,2.8µM*,3.5µM*,41%,?
COc1ccc(CC(=O)Nc2cccc(C(=O)O)c2C)cc1,4µM*,?,?,-1%,2%
O=C(Nc1cccc(NC(=O)c2cccs2)c1)c1ccc2c(c1)OCCO2,7.1µM*,8%,11%,-6%,-4%
CC(NC(=O)Nc1nnc(C(F)(F)F)s1)(C(F)(F)F)C(F)(F)F,-33%,?,3.5µM*,2%,-5%
CC(C)C(=O)N1CCC(CN=Cc2c(O)n(C3CCCCC3)c(=O)n(C3CCCCC3)c2=O)CC1,146%,?,14µM*,-20%,-9%
O=C(CN1CCC(C(O)(c2ccccc2)c2ccccc2)CC1)Nc1ccccc1,16%,23µM*,?,-6%,2%
